HCT116 bCat-KO – beta-catenin-lacking colon tumor cell growth suppression | HCT116 beta-catenin knockout viability, CellTiter-Glo, 60 h; hits give low values | viability, % at 10 µM | 140,000 tested, 1.5% active | AID 818;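 active = viability at or under a set limit, the compound median less 4 SD, cut at about 6% in these data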;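 note: 0% = Hyamine 1622 control at 20 µM and 100% = untreated cell control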
Autophagy mod – autophagy modulation, high-content screen | MEF GFP-LC3 puncta imaging; test concentration mostly 10 µM | calls only at 10 µM (by protocol) | 190,000 tested, 0.98% active;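 active = percentage of spot-positive cells more than 3 SD above its plate mean, without a fluorescence outlier flag or 80% toxicity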;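 note: spot-positive cell cutoff set from DMSO-treated cells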
Insulin prom up – MIN6 insulin promoter up-regulation | MIN6 insulin promoter-GFP reporter, high-content imaging; hits give high values | z-score at 5 µM | 190,000 tested, 0.3% active;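 active = z-score above 3 at 5 µM with at least 500 cells counted in the well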
INS promoter inh – TRM-6 insulin promoter activity inhibition; TRM-6 cells (human fetal islet line), insulin promoter-eGFP reporter, imaging; reporter expression induced with tamoxifen; inhibition, % at 2 µM; 130,000 tested, 0.9% active;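 active = inhibition above the mean plus 3 SD, with well images judged a real hit on visual review, cut at about 60% in these data, passing the limit was not always enough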
PTEN del growth – PTEN-deleted cell growth suppression; viability, % at 10 µM; HCT116 PTEN-null viability, CellTiter-Glo, 60 h; hits give low values; AID 827; 140,000 tested, 1.2% active;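 active = viability at or below a set limit, 4 SD under the median of all tested compounds, cut at about 3.7% in these data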;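 note: PTEN knockout HCT116 line with beta catenin targeted HCT116 as companion control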
L major viab – inhibitors of Leishmania major promastigote growth | Leishmania major promastigotes, resazurin fluorescence viability | inhibition, % at 10 µM | 200,000 tested, 9% active | AID 1063; in the data active = inhibition above about 50%;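 note: promastigotes grown with compound for 44 hours at 28 °C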
* hit, by the source's call; i = inactive; ? = inconclusive; . = not tested or not shown; + = active, no number. Shown are actives, neighbours in structure and some others; about 9.6% of the full set was active somewhere.

SMILES | HCT116 bCat-KO | Autophagy mod | Insulin prom up | INS promoter inh | PTEN del growth | L major viab
COc1ccc(C2=CC(=O)CC(c3ccccc3)C2)cc1 (centres undefined) | . | i | -0.27 | . | . | 59*
CCOC(=O)c1c(/N=C/N(C)C)sc(C=O)c1-c1ccccc1 | . | i | -0.37 | . | . | 5
Cc1ccc(NC(=O)NC2(C(=O)NCc3ccccc3)CCCCC2)cc1 | 92 | i | 0.22 | . | 96 | 21
COc1cc(C(=O)N/N=C(\C)c2ccc3c(c2)OCO3)cc(OC)c1OC | . | + | 0.53 | . | . | -4
CC(C)NC(=O)C1CCN(C2CCN(Cc3nc4ccccc4s3)CC2)CC1 | . | i | -0.11 | . | . | 86*
COc1cccc(NC(=S)N(CCCN2CCCC2)Cc2ccco2)c1 | . | i | -0.17 | -20 | . | 44
COc1cccc(CN(c2ccc3c(c2)CCC3)S(=O)(=O)c2ccc(-n3cnnn3)c(OC)c2)c1 | 93 | i | 0.42 | 14 | 90 | 66*
O=C(Nc1cccnc1)c1ccc(Cl)c(S(=O)(=O)N2CCc3ccccc32)c1 | . | i | 0.24 | -25 | . | 59*
CCC(=Nc1ccc(N)cc1)C1=C(O)C(C(=O)OC)C(C)(C)CC1=O (centres undefined) | 98 | i | 0.92 | . | 92 | -1
CC1CCc2c(C(=O)OCC(=O)Nc3cccc(S(=O)(=O)N4CCCCCC4)c3)csc2C1 (centres undefined) | 82 | i | 0.03 | -25 | 84 | 83*
Cc1ccccc1N1CC(=O)Nc2c(oc3nc(-c4ccccc4)cc(C)c23)C1=O | . | . | -0.14 | . | . | .
CN1CCCN(C(=O)c2cc(-c3ccc(Cl)c(Cl)c3Cl)nc3ccccc23)CC1 | . | i | -1.3 | . | . | 55*
C#CCOCCOCCOCCNc1nc(N2CCN(C(=O)Cn3cc(CC(C)O)nn3)CC2)nc(N2CCN(C(=O)[C@H](CCCCN)n3cc(CCC(=O)O)nn3)CC2)n1 (some centres undefined) | 95 | i | -0.23 | 0 | 109 | -4
Cc1ccc(C2CN=NC23CCc2ccccc2C3=O)cc1 (centres undefined) | 79 | i | 0 | 38 | 72 | -4
CCSc1nnc(NC(=O)Cc2cc(OC)c(OC)c(OC)c2)s1 | . | i | 0.92 | -83 | . | -8
CC(=O)N1CCN(c2ccc(NC(=O)c3ccc4c(c3)OCCO4)cc2Cl)CC1 | . | i | -0.71 | . | . | 5
C=CCN(c1cccc(C(F)(F)F)c1)S(=O)(=O)c1cccc(C(=O)OCC(=O)Nc2ccccc2)c1 | 90 | i | 0.34 | 23 | 95 | 42
CCCC(O)(CCN1CCCCC1)c1ccc(OCC)cc1 (centres undefined) | 88 | i | -2.3 | . | 94 | 77*
CCN(c1ccccc1)S(=O)(=O)c1cc(C(=O)Nc2ccc(F)c(F)c2)ccc1F | 4.5* | i | -0.73 | . | 3.4* | 27
O=C(Cn1c(NCCO)nc2ccccc21)NCC1CCCO1 (centres undefined) | . | + | 0.23 | . | . | 0
S=C(NCCN1CCOCC1)Nc1ccc(Cl)cc1 | 92 | i | -0.42 | 50 | 95 | 2
C=CCNCCCCOc1ccc(C)cc1[N+](=O)[O-] | 84 | i | 0.53 | -10 | 85 | 61*
O=C(OCc1cc(=O)n2c(n1)sc1ccccc12)c1ccc(O)cc1 | 89 | i | -0.65 | -14 | 87 | 59*
O=c1[nH]c(CSc2nc3ccccc3[nH]2)nc2c1cnn2-c1ccccc1 | 45 | i | 0.86 | 11 | 50 | 69*
O=C(NC(=S)Nc1ccc(CN2CCCCC2)cc1)c1ccco1 | . | i | 0.26 | . | . | 28
SMILES | HCT116 bCat-KO | Autophagy mod | Insulin prom up | INS promoter inh | PTEN del growth | L major viab
Cc1ccc(NC(=O)[C@@H]2CCCN2S(=O)(=O)c2ccccc2F)cc1S(=O)(=O)N1CCOCC1 | 91 | i | -0.37 | -27 | 98 | 2
O=C1C2C3CCC(C3)C2C(=O)N1Cc1ccccc1 (centres undefined) | 98 | i | 0.54 | 35 | 100 | 57*
CC1(C)Cc2ccccc2C(/C(=N\Nc2cccc(Cl)c2)C(N)=O)=N1 | 46 | i | -0.58 | -14 | 58 | 98*
COc1ccc([N+](=O)[O-])cc1NC(=O)c1cc(C)c(C)o1 | . | i | -0.15 | . | . | -3
Cc1ccc(C)c(NC(=S)N(C)C)c1 | . | . | 0.16 | . | . | .
O=C(NC1CCCCC1)C(c1ccc(F)cc1)N(Cc1ccccc1)C(=O)CN1C(=O)c2ccccc2S1(=O)=O (centres undefined) | 30 | i | 0.01 | 13 | 23 | 58*
CC1=C(C(=O)OCc2ccccc2)C(c2ccsc2)C(C#N)=C(N)O1 (centres undefined) | 97 | i | 0 | 0 | 85 | -2
Cn1cc(C(=O)NCCO)c(=O)c2ccccc21 | . | i | 0.17 | 53 | . | -3
O=C(CC1CC2CCC1C2)NCc1cccs1 (centres undefined) | 94 | i | -0.02 | . | 91 | 1
CCC(C)(C)c1ccc(OCCCC[n+]2ccccc2)c(C(C)(C)CC)c1 | . | i | ? | -56 | . | 100*
O=c1c2[nH]c3ccccc3c2ncn1C1CCCCC1 | 85 | i | -0.33 | . | 107 | 36
Cc1cc(O)c(/C=N/c2ccccn2)c(=O)o1 | 93 | i | 0.95 | . | 99 | -1
CCOC(=O)Cc1csc(NC(=O)CSc2cc(Cl)ccc2Cl)n1 | 105 | i | 0.04 | 11 | 106 | 6
CCn1c(CNC(=O)c2ccc(OC)c(OC)c2)nnc1SCC(=O)Nc1ccc(OC)cc1 | 104 | i | 0.24 | 0 | 100 | -7
O=S(=O)(Nc1cc(Sc2ncn[nH]2)c(O)c2ccccc12)c1ccccc1 | . | i | ? | -233 | . | 99*
CC(C)c1ccc(CN2CC(C(=O)Nc3ccccc3)CC2=O)cc1 (centres undefined) | . | i | . | 75* | . | 62*
CC(CNCC1CCCO1)COc1ccccc1 (centres undefined) | 87 | i | . | -3 | 86 | 62*
C=CCn1c(SCc2c(C)noc2C)nc2sc3c(c2c1=O)CCCC3 | 23 | i | -2.4 | 11 | 20 | 13
CCOC(=O)c1cnc(SCC(=O)OC)nc1N | . | i | . | 18 | . | -1
Cc1ccc(OCC(=O)N(Cc2ccccc2)C2CCS(=O)(=O)C2)c([N+](=O)[O-])n1 (centres undefined) | 88 | i | -0.84 | . | 89 | -4
OCc1ccnc(Cl)c1 | 93 | i | 0.41 | -35 | 96 | -1
Cc1sc(NC(=O)c2ccco2)c(C(c2cccnc2)N2CCN(C)CC2)c1C (centres undefined) | 89 | i | -0.02 | -5 | 96 | 9
O=C(O)c1cc(-c2ccco2)nc2ccccc12 | 97 | i | 0.15 | -12 | 107 | -7
CCOC(=O)c1cnc2c(N=Nc3cccc(Cl)c3)c(N)nn2c1N | 3.4* | i | . | 0 | 2.5* | -6
CSCCC(NC(=O)c1ccccc1)C(=O)Nc1ccc(NC(C)=O)cc1 (centres undefined) | 100 | i | 0.51 | 39 | 105 | 55*
Cc1ccc(CN2CCN(Cc3ccc4cc(F)ccc4n3)CC2CCO)o1 (centres undefined) | . | i | 1.1 | . | . | 80*
Cc1cc(SCC(=O)N(C)C2CCS(=O)(=O)C2)nc2c(C)cccc12 (centres undefined) | . | i | -0.28 | 5 | . | 0

Screening data from PubChem BioAssay.
